Screening data: PubChem, National Center for Advancing Translational Sciences (NCATS)
IL1B secr inh: inflammasome signaling inhibition, IL-1 beta readout; THP-1 LPS/ATP IL-1B secretion, AlphaLISA, 16 h; hits give low values; activity change, % at 57.5 µM; 360,000 tested, 4.7% active; AID 743279; in the data active = activity change below about -50%; inconclusive = mostly about -30% to -49%
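Secreted IL-1B measured by AlphaLISA bead assay after 16 h compound exposure of THP-1 cells; compounds (final up to 57.5 uM) added 1 h before LPS (250 ng/mL) and ATP (1.25 mM) stimulation; lower signal means less secretion.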
RORg inh: ROR gamma (mouse) transcription inhibition | 310,000 tested, 5.4% active | P51450 | Potency, µM (doses to about 53.6 µM), without a hit: at the highest dose activity change, negative = inhibition, actives largely listed as inhibitors | AID 2551 | Drosophila S2 Gal4-RORgamma UAS-luciferase reporter, 20 h; also: potency is read from the fitted curve at half-maximal effect; nearly all actives have a fitted effect of over 60% in size
Target sequence (P51450 whole entry, looked up, the tested form may be a part): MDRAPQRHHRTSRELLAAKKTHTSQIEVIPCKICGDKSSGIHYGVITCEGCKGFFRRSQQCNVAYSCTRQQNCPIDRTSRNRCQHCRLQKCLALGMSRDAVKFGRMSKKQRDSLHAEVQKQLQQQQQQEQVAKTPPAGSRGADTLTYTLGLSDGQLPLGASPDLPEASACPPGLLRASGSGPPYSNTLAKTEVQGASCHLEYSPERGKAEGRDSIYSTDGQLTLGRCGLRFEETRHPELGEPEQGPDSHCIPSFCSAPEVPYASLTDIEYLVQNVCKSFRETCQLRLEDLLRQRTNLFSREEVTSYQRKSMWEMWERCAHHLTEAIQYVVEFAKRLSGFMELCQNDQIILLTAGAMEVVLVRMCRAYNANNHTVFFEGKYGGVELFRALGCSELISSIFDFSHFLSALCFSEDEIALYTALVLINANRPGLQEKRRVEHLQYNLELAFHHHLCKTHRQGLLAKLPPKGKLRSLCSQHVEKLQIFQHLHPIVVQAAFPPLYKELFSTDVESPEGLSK
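Schneider cells (Drosophila), stable Gal4 DBD–ROR gamma + UAS-luc; 1 hr cmpd preincubation; Cu2+ induction 700 uM final; 20 hr ambient; luminescence.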
Gal4-VP16 FLuc: counter-screen for ROR gamma inhibitors: Gal4-VP16 reporter; 310,000 tested, 3.5% active; Potency, µM (doses to about 53.6 µM), inactives show at the highest dose activity, negative = inhibition, actives largely listed as inhibitors; Drosophila S2 Gal4-VP16 UAS-luciferase, luminescence, 20 h;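 also: Gal4-VP16 expression switched on by copper sulfate through the metallothionein promoter; potency is read from the fitted curve at half-maximal effect; nearly all actives have a fitted effect of over 50% in size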
DT40 TDP1 no CPT: qHTS for Inhibitors of human tyrosyl-DNA phosphodiesterase 1 (TDP1): qHTS in cells in absence of CPT | DT40 Tdp1-/- hTDP1 cells, no CPT, ATP luminescence, 48 h | Potency, µM (highest dose often 46.2 µM), inactives show at the top dose activity change, negative = growth inhibition, hits mostly inhibitors | 420,000 tested, 15% active; also: potency is read from the fitted curve at half-maximal effect; nearly all actives have a fitted effect of over 55% in size
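Seeded 400 DT40-hTDP1 cells/well (vehicle DMSO, no 20 nM CPT); pinned compounds; ≥48 hr at 37 °C; CellTiter-Glo luminescence as viability measure.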
ELG1 repair inh: ELG1-dependent DNA repair inhibition. Potency, µM (highest dose often 46.1 µM), for the others: at the top dose activity change, negative = inhibition, usual class: inhibitors. AID 504467. HEK293T ELG1-luciferase reporter, luminescence, 16 h; DNA damage induced by 5-fluorouridine. 330,000 tested, 2.3% active; also: potency is read from the fitted curve at half-maximal effect; nearly all actives have a fitted effect of over 55% in size
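Quantitative HTS, concentration-response format. 2,000 cells/well co-treated with 5-fluorouridine and compound, 16 hr in 5% CO2 at 37 °C; ONE-Glo luminescence read after 30 min.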
DT40 TDP1 CPT: growth inhibition of DT40 Tdp1-/-;hTDP1 cells with camptothecin (screen for TDP1 inhibitors) | chicken DT40 Tdp1-/-;hTDP1 cells + 20 nM CPT, ATP luminescence, 48 h | Potency, µM (highest dose often 46.2 µM), for the others: at the highest dose activity change, negative = growth inhibition, most hits filed as inhibitors | 420,000 tested, 12% active | AID 686979; also: potency is read from the fitted curve at half-maximal effect; nearly all actives have a fitted effect of over 55% in size
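Chicken DT40 Tdp1-/- cells complemented with human TDP1, 400 cells/well, exposed to compounds plus 20 nM camptothecin for at least 48 h at 37 C; viability read as ATP content by CellTiter-Glo luminescence.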
Active calls of the source: *; ? = inconclusive; . = no result shown; [ ] = dose if it differs, or a comment. Compounds with a hit are over-represented: about 21% of the library has one in this group of screens. Unless noted, calls follow the shape of the dose curve; as a rule, active = well fitted curve in the direction sought with a large enough effect; inconclusive = small, poorly fitted or top-dose-only effect, or another doubt; inactive = no such curve, though single readings can be large; an effect the other way counts as inactive or inconclusive. % is scaled to controls: 0 for no effect and ±100 for the full control effect.

SMILES	IL1B secr inh	RORg inh	Gal4-VP16 FLuc	DT40 TDP1 no CPT	ELG1 repair inh	DT40 TDP1 CPT
COC(=O)[C@@]12C[C@@H](CC(=O)NCC34CC5CC(CC(C5)C3)C4)C(=O)N(Cc3ccco3)C1=CCC(C)(C)C2	3	.	.	15µM*	.	16µM*
COc1ccc(C(=O)NC(=S)NCc2cccnc2)cc1Cl	-12	11µM*	?	?	?	-22%
CCC(=O)Nc1ccc(C(=O)CSc2nnc(-c3ccccc3F)n2C2CC2)cc1	-26	?	19%	?	?	?
O=C(Cc1ccccc1)NCC(=O)N/N=C/c1ccc(C(=O)O)cc1	15	14%	-2%	-2%	22%	-3%
C/C=C/c1ccc(OCCOCCNCc2ccccc2)c(OC)c1	?	0%[1.91 µM]	1%	18µM*	-10%	?
Cc1cccc2cc3c(N)c(C(=O)N4CCOCC4)sc3nc12	-55*	-33%	-3%	1.6µM*	?	2.1µM*
Cc1ccc(S(=O)(=O)N2[C@H](CC(=O)c3ccccc3)OC[C@@H]2C(C)C)cc1	1	.	.	?	.	?
CCn1cc(C(=O)OCC(=O)Nc2c(C)cccc2C)c(=O)c2ccc(C)nc21	0	21%	2%	23µM*	11%	16µM*
O=C(NNC(=S)Nc1ccc(Cl)cc1Cl)c1ccncc1	-1	?	11µM*	16µM*	16%	-17%
Cc1ccc(NCC(=O)N/N=C/c2ccc(C(=O)O)cc2)cc1	8	-6%	-13%	26%	3%	2%
COC(=O)c1sc2ccccc2c1-n1cccc1C(=O)C(=O)Nc1ccc(C)cc1	0	11%	1%	?	?	?
CCOc1ccc([N+](=O)[O-])c(N)c1	0	-4%	-3%	-27%	29%	-2%
CCc1nc2ccc(C(=O)NCCNC(C)=O)cn2c1N(C)CCCc1ccccc1	125	.	.	?	.	-25%
CCOC(=O)c1cccc(NC(=O)c2cc(CN3CCOCC3)on2)c1	.	.	.	2%	.	2%
CCC(C)Sc1cccc(-c2nc3ccc(Cl)cn3c2NCc2ccccc2)c1 (stereo not given)	-54*	.	.	16µM*	?	23µM*
Oc1c(C(c2ccccc2)N2CCOCC2)ccc2ccccc12 (stereo not given)	-99*	.	.	9.2µM*	.	8.2µM*
Cc1ccc(OCC(=O)Oc2cccc(C)c2)cc1	0	.	.	-1%	.	-5%
CCCCOc1ccc(N(CC(=O)NC2CCCCC2)C(=O)CCC(=O)Nc2ccccn2)cc1	-20	3%	-2%	-15%	3%	-29%
CCCCC(C)(C)[C@H](O)/C=C/[C@H]1[C@H](O)CC(=O)[C@@H]1C/C=C\CCCC(=O)O	.	2%	-3%	-10%[4.12 µM]	.	-4%[4.12 µM]
Cc1ccnc(NC(=O)C2CCN(S(=O)(=O)c3ccc(Cl)c(C(F)(F)F)c3)CC2)c1	-7	.	.	?	-3%	?
CC(=NNc1ccc2ccccc2n1)c1ccccc1O	-59*	.	.	?	.	?
Cc1cc(C(=O)N/N=C/c2ccc([N+](=O)[O-])s2)n[nH]1	-6	-40%	?	5.2µM*	16µM*	5.8µM*
COc1cc2nc(SCC(=O)Nc3ccc(F)cc3)n3nc(CCn4c(C)nc5ccccc54)nc3c2cc1OC	.	.	.	5.2µM*	.	2.1µM*
CCNC(=S)N/N=C1\C(=O)c2cccc3cccc1c23	14	3.2µM*	4.5µM*	-15%	3%	11%
CN1CCN(c2nc3ccccc3nc2C(C#N)S(=O)(=O)c2ccccc2)CC1 (stereo not given)	?	-9%	-8%	-3%	8.2µM*	1%
SMILES	IL1B secr inh	RORg inh	Gal4-VP16 FLuc	DT40 TDP1 no CPT	ELG1 repair inh	DT40 TDP1 CPT
CCCCn1c(=O)c(-[n+]2ccccc2)c([O-])c2ccccc21	18	11µM*	-22%	-10%	-3%	-13%
Cc1c([N+](=O)[O-])c([N+](=O)[O-])nn1CC(=O)NCCc1ccccc1	-90*	-27%	?	7%	14%	-3%
Cc1ccc(Cl)cc1-c1cc(C(=O)N2CCc3ccccc3C2)[nH]n1	?	.	.	?	.	16µM*
NNC(=S)Nc1ccccc1Cl	26	7.9µM*	11µM*	7.3µM*	?	?
CCc1ccc(-c2cc3c(=O)n(CC(=O)NCCCN4CCN(CC)CC4)nc(C)n3n2)cc1	?	14%	6%	?	19%	18µM*
CC(C)C(C(=O)NCc1ccccc1)N1CCN(c2ccccc2F)CC1 (stereo not given)	-8	.	.	?	.	?
CC1CCc2c(sc3nn[nH]c(=O)c23)C1 (stereo not given)	20	30%	-17%	-22%	0%	-18%
Cc1ccc(C)c(S(=O)(=O)N2CCN(C(=O)c3ccccc3Cc3ccccc3)CC2)c1	-59*	.	.	?	?	11%
COc1cccc(NC(=O)C2(C)CCN2C(=O)CC2CCCC2)c1 (stereo not given)	-2	.	.	?	.	?
